# According to PubChem BioAssay AID1159580 (chemical genetic matrix, 2015):
# Several values for one entry are separate records, joined by “and”; a condition that tells them apart may be missing. Equal entries are not always repeated. In all, about 5,500 compounds went through this assay and about 2,000 (36%) were called active. Roughly 18% stayed inconclusive and do not appear here. The list shows a part of the results. Values without a mark were called inactive. Rule as the data show it: active = normalized growth mostly below about 0.91 (no sharp cut-off); inconclusive = no clear call, values can overlap the other calls; inactive = mostly above about 0.92.
# Assay: chemical genetic growth profiling, strain panel (AID 1159580);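 also: tested at 20 µM; growth read once vehicle control cultures reached saturation at 30 °C; 1 = growth at the plate median or of vehicle wells; lower values mean less growth of the strain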
# Details: S. cerevisiae deletion strains, growth OD
smiles,measurement,setting,value
CC1(C)CC[C@]2(C(=O)O)CC[C@]3(C)C(=CCC4[C@@]5(C)CC[C@H](O)[C@@](C)(CO)C5CC[C@]43C)C2C1 (stereo partly specified),normalized growth,"locus YAL021C, strain ccr4, active compounds read low",1
same,normalized growth,"locus YAL026C, strain drs2, active compounds read low",1.02
same,normalized growth,"locus YAL030W, strain snc1, active compounds read low",1.02
same,normalized growth,"locus YBL061C, strain skt5, active compounds read low",1.01
same,normalized growth,"locus YBR009C, strain hhf1, active compounds read low",1.02
same,normalized growth,"locus YBR021W, strain FUR4, active compounds read low",1.11
same,normalized growth,"locus YBR023C, strain chs3, active compounds read low",1.02
same,normalized growth,"locus YBR171W, strain sec66, active compounds read low",1.04
same,normalized growth,"locus YBR229C, strain ROT2, active compounds read low",1.02
same,normalized growth,"locus YBR231C, strain swc5, active compounds read low",1.02
same,normalized growth,"locus YBR279W, strain paf1, active compounds read low",1.02
same,normalized growth,"locus YCL011C, strain gbp2, active compounds read low",1.03
same,normalized growth,"locus YCL016C, strain dcc1, active compounds read low",1.03
same,normalized growth,"locus YCL029C, strain bik1, active compounds read low",0.977
same,normalized growth,"locus YCL061C, strain MRC1, active compounds read low",1.02
same,normalized growth,"locus YCL069W, strain vba3, active compounds read low",1.03
same,normalized growth,"locus YCR088W, strain abp1, active compounds read low",1.02
same,normalized growth,"locus YDL005C, strain med2, active compounds read low",1.04
same,normalized growth,"locus YDL035C, strain GPR1, active compounds read low",1.04
same,normalized growth,"locus YDL040C, strain nat1, active compounds read low",1.05
same,normalized growth,"locus YDL074C, strain BRE1, active compounds read low",0.981
same,normalized growth,"locus YDL101C, strain DUN1, active compounds read low",1.02
same,normalized growth,"locus YDL134C, strain PPH21, active compounds read low",1.1
same,normalized growth,"locus YDL185W, strain tfp1, active compounds read low",0.946
same,normalized growth,"locus YDL192W, strain arf1, active compounds read low",0.99
same,normalized growth,"locus YDR001C, strain nth1, active compounds read low",1.02
same,normalized growth,"locus YDR069C, strain doa4, active compounds read low",1.03
same,normalized growth,"locus YDR101C, strain arx1, active compounds read low",1.01
same,normalized growth,"locus YDR137W, strain rgp1, active compounds read low",1.04
same,normalized growth,"locus YDR159W, strain sac3, active compounds read low",1.04
same,normalized growth,"locus YDR162C, strain NBP2, active compounds read low",1.07
same,normalized growth,"locus YDR195W, strain ref2",1.08
same,normalized growth,"locus YDR297W, strain sur2, active compounds read low",1.03
same,normalized growth,"locus YDR318W, strain mcm21, active compounds read low",0.999
same,normalized growth,"locus YDR334W, strain swr1, active compounds read low",1.03
same,normalized growth,"locus YDR335W, strain msn5, active compounds read low",1.02
same,normalized growth,"locus YDR388W, active compounds read low",0.994
same,normalized growth,"locus YDR392W, strain spt3, active compounds read low",1.01
same,normalized growth,"locus YDR502C, strain sam2, active compounds read low",0.999
same,normalized growth,"locus YEL003W, strain gim4, active compounds read low",1.02
same,normalized growth,"locus YEL037C, strain rad23, active compounds read low",1.02
same,normalized growth,"locus YEL061C, strain CIN8 (second series), active compounds read low",1.02
same,normalized growth,"locus YEL061C, strain CIN8, active compounds read low",1
same,normalized growth,"locus YER015W, strain faa2, active compounds read low",1.02
same,normalized growth,"locus YER016W, strain bim1, active compounds read low",1.03
same,normalized growth,"locus YER110C, active compounds read low",0.987
same,normalized growth,"locus YER111C, strain swi4, active compounds read low",1.02
same,normalized growth,"locus YER155C, strain BEM2 (second series), active compounds read low",1.03
same,normalized growth,"locus YER155C, strain BEM2, active compounds read low",1.01
same,normalized growth,"locus YER167W, strain BCK2, active compounds read low",1.02
same,normalized growth,"locus YFR010W, strain ubp6, active compounds read low",1.02
same,normalized growth,"locus YGL078C, strain dbp3, active compounds read low",0.994
same,normalized growth,"locus YGL086W, strain mad1, active compounds read low",1.24 [resistant] (active)
same,normalized growth,"locus YGL167C, strain pmr1, active compounds read low",1.03
same,normalized growth,"locus YGL173C, strain kem1, active compounds read low",1.03
same,normalized growth,"locus YGL227W, strain vid30, active compounds read low",1.03
same,normalized growth,"locus YGL240W, strain doc1, active compounds read low",1.01
same,normalized growth,"locus YGL248W, strain PDE1, active compounds read low",1.03
same,normalized growth,"locus YGL253W, strain hxk2, active compounds read low",1.02
same,normalized growth,"locus YGR078C, strain PAC10, active compounds read low",1.03
same,normalized growth,"locus YGR135W, strain pre9, active compounds read low",1.01
same,normalized growth,"locus YGR229C, strain SMI1, active compounds read low",1.02
same,normalized growth,"locus YGR252W, strain gcn5, active compounds read low",1.02
same,normalized growth,"locus YHR013C, strain ard1, active compounds read low",1.06
same,normalized growth,"locus YHR027C, strain rpn1, active compounds read low",1.02
same,normalized growth,"locus YHR030C, strain SLT2, active compounds read low",0.989 and 1.03
same,normalized growth,"locus YHR079C, strain IRE1 (second series), active compounds read low",0.999
same,normalized growth,"locus YHR079C, strain IRE1, active compounds read low",1.02
same,normalized growth,"locus YHR094C, strain hxt1, active compounds read low",1
same,normalized growth,"locus YHR129C, strain ARP1, active compounds read low",1
same,normalized growth,"locus YHR142W, strain chs7, active compounds read low",1.03
same,normalized growth,"locus YHR200W, strain rpn10, active compounds read low",1.01
same,normalized growth,"locus YIL066C, strain RNR3, active compounds read low",1.03
same,normalized growth,"locus YIL073C, strain SPO22, active compounds read low",1
same,normalized growth,"locus YIL125W, strain kgd1, active compounds read low",0.99
same,normalized growth,"locus YIR030C, strain dcg1, active compounds read low",1.04
same,normalized growth,"locus YJL092W, strain hpr5, active compounds read low",1.03
same,normalized growth,"locus YJL095W, strain BCK1 (second series), active compounds read low",1.02
same,normalized growth,"locus YJL095W, strain BCK1, active compounds read low",1.04 and 0.98
same,normalized growth,"locus YJL115W, strain asf1, active compounds read low",1.03
same,normalized growth,"locus YJL129C, strain trk1, active compounds read low",1.02
same,normalized growth,"locus YJL134W, strain LCB3, active compounds read low",0.995
same,normalized growth,"locus YJL154C, strain vps35, active compounds read low",1.02
same,normalized growth,"locus YJL164C, strain tpk1, active compounds read low",1.05
same,normalized growth,"locus YJL166W, strain qcr8, active compounds read low",1.02
same,normalized growth,"locus YJL168C, strain set2, active compounds read low",0.998
